Test [1] deals with Dual specificity protein kinase CLK3 (Homo sapiens) (UniProt P49761). Conditions: at 1 µM.
Test [2] deals with Dual specificity tyrosine-phosphorylation-regulated kinase 1A (Homo sapiens) (UniProt Q13627). Conditions: at 0.1 µM.
The target is the same in test [3]. To be noted: at 1 µM.
For test [4], the target named is Dual specificity tyrosine-phosphorylation-regulated kinase 1B (Homo sapiens) (UniProt Q9Y463). To be noted: at 0.1 µM.
For test [5] the target is unchanged. To be noted: at 1 µM.
The target of test [6] is T1, Dual specificity tyrosine-phosphorylation-regulated kinase 2 (Homo sapiens) (UniProt Q92630).
T1 sequence (whole entry): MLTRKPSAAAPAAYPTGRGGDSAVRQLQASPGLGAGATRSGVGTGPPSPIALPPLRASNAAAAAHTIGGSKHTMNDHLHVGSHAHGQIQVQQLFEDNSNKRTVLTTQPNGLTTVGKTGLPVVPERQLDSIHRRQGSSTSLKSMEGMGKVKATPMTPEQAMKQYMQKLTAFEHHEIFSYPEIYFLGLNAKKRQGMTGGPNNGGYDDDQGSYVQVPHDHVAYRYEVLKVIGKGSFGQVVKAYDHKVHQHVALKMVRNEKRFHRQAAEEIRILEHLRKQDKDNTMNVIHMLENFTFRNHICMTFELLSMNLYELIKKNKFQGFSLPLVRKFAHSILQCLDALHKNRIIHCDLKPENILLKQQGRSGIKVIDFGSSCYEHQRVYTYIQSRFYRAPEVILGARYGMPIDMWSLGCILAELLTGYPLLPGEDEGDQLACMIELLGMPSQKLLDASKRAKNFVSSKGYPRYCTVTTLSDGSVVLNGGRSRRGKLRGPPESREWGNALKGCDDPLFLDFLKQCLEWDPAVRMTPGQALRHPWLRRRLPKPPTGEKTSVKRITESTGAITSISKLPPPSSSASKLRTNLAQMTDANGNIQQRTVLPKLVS
Conditions: at 0.1 µM.

The target in test [7] is T1, Dual specificity tyrosine-phosphorylation-regulated kinase 2 (Homo sapiens). Conditions: at 1 µM.
Test [8] concerns the target Glycogen synthase kinase-3 alpha (Homo sapiens) (UniProt P49840). Conditions: at 0.1 µM.
The target is the same in test [9]. To be noted: at 1 µM.
In test [10] the target is Glycogen synthase kinase-3 beta (Homo sapiens) (UniProt P49841). To be noted: at 0.1 µM.
Glycogen synthase kinase-3 beta (Homo sapiens), sequence (P49841 whole entry, looked up): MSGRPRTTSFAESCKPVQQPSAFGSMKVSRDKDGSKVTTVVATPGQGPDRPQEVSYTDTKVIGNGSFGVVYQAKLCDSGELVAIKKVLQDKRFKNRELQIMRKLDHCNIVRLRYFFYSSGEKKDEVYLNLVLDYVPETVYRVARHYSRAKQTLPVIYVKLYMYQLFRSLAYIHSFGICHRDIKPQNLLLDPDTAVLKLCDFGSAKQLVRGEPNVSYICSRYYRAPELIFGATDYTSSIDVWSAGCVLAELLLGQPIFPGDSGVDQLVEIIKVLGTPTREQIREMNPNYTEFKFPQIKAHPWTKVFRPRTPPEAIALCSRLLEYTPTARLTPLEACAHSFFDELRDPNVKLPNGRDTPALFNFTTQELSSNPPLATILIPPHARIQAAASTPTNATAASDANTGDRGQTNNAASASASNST
Test [11] has the same target. Conditions: at 1 µM.
In test [12] the target is Homeodomain-interacting protein kinase 1 (Homo sapiens) (UniProt Q86Z02). Conditions: at 0.1 µM.
Homeodomain-interacting protein kinase 1 (Homo sapiens), sequence (Q86Z02 whole entry, looked up): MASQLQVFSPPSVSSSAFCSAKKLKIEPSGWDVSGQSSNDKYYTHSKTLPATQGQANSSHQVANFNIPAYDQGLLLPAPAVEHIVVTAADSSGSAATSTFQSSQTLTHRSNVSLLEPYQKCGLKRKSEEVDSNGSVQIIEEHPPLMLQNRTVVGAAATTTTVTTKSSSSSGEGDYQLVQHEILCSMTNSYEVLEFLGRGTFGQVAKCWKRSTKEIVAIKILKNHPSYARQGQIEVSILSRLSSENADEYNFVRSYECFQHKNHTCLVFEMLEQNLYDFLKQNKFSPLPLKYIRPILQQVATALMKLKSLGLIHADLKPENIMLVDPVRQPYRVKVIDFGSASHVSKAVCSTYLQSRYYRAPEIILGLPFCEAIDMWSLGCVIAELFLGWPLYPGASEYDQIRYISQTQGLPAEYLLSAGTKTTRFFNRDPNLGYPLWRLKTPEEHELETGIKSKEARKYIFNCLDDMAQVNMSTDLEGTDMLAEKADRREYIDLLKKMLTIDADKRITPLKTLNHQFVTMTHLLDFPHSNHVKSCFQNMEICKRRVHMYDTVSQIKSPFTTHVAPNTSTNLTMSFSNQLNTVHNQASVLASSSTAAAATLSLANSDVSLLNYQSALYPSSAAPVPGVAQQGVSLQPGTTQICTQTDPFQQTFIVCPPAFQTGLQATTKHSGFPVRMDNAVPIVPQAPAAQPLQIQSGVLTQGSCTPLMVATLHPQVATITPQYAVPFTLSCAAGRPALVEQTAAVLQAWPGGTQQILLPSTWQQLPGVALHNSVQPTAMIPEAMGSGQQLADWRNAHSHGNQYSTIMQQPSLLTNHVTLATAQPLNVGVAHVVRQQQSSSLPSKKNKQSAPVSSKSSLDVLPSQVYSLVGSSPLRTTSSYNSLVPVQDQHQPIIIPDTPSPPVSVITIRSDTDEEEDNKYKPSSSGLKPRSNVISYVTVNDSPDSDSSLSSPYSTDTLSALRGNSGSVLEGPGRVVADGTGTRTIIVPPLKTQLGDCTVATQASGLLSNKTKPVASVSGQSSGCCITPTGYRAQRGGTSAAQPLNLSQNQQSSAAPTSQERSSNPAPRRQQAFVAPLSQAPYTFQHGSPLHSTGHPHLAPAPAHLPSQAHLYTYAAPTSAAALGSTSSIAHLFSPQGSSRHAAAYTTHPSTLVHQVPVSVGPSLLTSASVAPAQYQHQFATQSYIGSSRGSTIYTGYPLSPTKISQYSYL
The target is the same in test [13]. Conditions: at 1 µM.
Test [14] deals with T2, Homeodomain-interacting protein kinase 4 (Homo sapiens) (UniProt Q8NE63).
T2 sequence (whole entry): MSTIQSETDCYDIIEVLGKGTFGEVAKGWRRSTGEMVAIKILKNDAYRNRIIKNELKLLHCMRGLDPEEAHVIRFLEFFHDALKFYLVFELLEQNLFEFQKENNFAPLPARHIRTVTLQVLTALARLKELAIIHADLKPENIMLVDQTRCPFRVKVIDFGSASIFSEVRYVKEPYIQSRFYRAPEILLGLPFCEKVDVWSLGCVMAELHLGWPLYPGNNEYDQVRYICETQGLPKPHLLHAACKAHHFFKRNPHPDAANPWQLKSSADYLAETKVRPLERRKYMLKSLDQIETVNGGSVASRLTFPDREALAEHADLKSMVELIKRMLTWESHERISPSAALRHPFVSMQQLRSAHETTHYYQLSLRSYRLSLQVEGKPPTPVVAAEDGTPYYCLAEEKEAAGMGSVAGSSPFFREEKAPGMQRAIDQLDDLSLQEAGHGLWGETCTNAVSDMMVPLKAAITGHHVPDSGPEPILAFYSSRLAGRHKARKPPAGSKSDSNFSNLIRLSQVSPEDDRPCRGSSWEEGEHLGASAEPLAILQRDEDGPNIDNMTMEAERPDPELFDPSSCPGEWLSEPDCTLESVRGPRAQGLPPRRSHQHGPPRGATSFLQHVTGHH
To be noted: at 0.1 µM.

In test [15] the target is T2, Homeodomain-interacting protein kinase 4 (Homo sapiens). To be noted: at 1 µM.
For test [16], the target named is Mitogen-activated protein kinase 9 (Homo sapiens) (UniProt P45984). To be noted: at 0.1 µM.
Mitogen-activated protein kinase 9 (Homo sapiens), sequence (P45984 whole entry, looked up): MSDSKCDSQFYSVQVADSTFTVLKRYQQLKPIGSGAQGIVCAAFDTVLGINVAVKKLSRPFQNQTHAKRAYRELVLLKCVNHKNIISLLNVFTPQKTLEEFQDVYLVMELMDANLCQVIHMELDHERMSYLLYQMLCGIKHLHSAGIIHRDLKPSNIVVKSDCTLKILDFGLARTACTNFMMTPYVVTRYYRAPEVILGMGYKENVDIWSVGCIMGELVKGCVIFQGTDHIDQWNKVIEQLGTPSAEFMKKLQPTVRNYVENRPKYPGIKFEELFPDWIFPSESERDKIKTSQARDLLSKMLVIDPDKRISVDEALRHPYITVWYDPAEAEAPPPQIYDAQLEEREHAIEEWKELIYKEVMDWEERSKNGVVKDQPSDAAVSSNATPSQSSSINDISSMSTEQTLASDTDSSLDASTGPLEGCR
Test [17] shares this target. To be noted: at 1 µM.
The target in test [18] is Mitogen-activated protein kinase 1 (Homo sapiens) (UniProt P28482). Conditions: at 0.1 µM.
Mitogen-activated protein kinase 1 (Homo sapiens), sequence (P28482 whole entry): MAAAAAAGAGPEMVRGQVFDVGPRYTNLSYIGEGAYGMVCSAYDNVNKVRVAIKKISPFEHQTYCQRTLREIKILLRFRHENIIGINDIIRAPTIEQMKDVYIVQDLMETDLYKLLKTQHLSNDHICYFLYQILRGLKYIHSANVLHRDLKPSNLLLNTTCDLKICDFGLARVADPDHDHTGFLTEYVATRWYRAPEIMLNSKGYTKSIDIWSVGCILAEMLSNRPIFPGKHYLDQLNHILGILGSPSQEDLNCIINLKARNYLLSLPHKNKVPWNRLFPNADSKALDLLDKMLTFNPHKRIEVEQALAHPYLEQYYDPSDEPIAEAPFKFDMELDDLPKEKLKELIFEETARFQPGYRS
Test [19] has the same target. To be noted: at 1 µM.
In test [20] the target is Mitogen-activated protein kinase 3 (Homo sapiens) (UniProt P27361). Conditions: at 0.1 µM.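 Note: each value is a mean inhibition figure.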
Mitogen-activated protein kinase 3 (Homo sapiens), sequence (P27361 whole entry): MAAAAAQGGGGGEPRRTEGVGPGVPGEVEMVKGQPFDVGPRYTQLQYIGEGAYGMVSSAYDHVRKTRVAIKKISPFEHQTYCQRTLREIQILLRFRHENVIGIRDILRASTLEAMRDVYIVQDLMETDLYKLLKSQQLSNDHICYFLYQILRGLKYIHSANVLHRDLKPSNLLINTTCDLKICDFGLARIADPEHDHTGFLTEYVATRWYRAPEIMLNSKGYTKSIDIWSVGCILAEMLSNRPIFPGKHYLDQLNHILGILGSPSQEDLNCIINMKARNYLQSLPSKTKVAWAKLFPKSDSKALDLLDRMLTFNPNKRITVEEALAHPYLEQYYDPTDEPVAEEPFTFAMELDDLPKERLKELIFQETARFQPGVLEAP

Broadly, the inhibition is the drop in the measured response relative to a control, in per cent.

Dual specificity tyrosine-phosphorylation-regulated kinase 1B (Homo sapiens), sequence (Q9Y463 whole entry, looked up): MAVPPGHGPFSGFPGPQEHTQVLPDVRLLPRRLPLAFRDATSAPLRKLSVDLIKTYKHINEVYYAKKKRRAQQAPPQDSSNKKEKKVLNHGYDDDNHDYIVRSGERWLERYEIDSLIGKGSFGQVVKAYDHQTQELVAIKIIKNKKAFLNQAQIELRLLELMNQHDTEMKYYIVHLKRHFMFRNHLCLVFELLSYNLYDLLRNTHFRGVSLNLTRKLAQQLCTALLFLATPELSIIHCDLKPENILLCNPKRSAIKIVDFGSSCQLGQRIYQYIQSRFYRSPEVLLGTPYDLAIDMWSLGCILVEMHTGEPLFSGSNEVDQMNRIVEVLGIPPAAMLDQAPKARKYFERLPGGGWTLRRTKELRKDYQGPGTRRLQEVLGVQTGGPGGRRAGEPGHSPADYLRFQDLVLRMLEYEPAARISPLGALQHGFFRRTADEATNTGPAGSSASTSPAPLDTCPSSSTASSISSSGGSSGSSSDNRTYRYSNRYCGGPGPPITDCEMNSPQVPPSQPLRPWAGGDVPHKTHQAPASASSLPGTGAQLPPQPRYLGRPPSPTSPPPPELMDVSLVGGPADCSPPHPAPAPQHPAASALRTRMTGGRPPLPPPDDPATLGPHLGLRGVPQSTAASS
Dual specificity protein kinase CLK3 (Homo sapiens), sequence (P49761 whole entry, looked up): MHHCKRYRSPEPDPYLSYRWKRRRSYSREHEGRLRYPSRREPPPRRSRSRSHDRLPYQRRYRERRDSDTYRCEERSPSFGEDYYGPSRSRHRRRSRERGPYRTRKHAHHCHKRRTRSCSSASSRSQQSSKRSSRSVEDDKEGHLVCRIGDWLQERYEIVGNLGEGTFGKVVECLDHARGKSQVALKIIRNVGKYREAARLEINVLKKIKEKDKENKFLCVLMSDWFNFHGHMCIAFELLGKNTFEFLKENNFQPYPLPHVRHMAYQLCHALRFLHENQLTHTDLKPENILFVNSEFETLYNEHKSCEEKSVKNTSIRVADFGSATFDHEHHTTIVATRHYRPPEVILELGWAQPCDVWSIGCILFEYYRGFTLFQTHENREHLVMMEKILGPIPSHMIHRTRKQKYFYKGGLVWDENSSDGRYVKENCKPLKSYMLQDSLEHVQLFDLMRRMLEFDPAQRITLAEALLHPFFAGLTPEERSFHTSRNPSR
Glycogen synthase kinase-3 alpha (Homo sapiens), sequence (P49840 2-483 limits assumed): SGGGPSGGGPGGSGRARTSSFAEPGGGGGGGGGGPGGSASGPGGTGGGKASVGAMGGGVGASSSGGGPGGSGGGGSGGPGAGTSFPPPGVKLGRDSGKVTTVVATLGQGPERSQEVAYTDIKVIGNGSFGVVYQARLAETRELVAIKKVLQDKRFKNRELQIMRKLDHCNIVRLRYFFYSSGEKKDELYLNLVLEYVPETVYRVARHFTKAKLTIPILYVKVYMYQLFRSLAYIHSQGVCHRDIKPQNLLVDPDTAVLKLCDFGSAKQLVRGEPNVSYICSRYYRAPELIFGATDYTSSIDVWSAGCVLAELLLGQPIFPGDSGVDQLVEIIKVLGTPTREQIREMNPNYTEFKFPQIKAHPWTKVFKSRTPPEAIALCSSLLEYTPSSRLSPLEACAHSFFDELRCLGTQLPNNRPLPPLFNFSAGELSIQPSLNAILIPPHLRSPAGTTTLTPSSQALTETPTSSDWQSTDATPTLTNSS

As for `COc1cc2c(cc1Nc1nc(N3CCc4ccccc43)c3cc[nH]c3n1)N(C(=O)CN(C)C)CC2`, the inhibition amounted to 2.24% in test [1]; 0.78% in test [2]; 3.98% in [3]; 0.64% in test [4]; 2.3% in [5]; 2.22% in [6]. Further, the inhibition in test [7] is 2.02%; in [8], 0.35%; in test [9], 1.16%; in [10] it was 0.15%; in [11], 0.72%; in test [12], -1.15%. Besides, the inhibition in [13] came to 2.7%; in test [14], 1.42%; in test [15] it was 2.99%; in test [16], 1.11%; in test [17], 1.82%; in [18] it was 0.85%. The inhibition in test [19] was determined as 2.12%; in [20] it was 2.89%.
Consider `COc1ccccc1Nc1ncc(-c2ccccc2)o1`, for which the inhibition in test [1] is 0.51%; in test [2], 2.5%; in [3] it was 3.38%; in test [4], -1.91%; in test [5], -1.3%; in test [6] it was 4.18%. Further, the inhibition in test [7] is 3.04%; in test [8] it was 2.25%; in test [9], 3.92%; in [10] it was 2.57%; in test [11] it was 2.74%; in [12], -3.68%. The inhibition was 0.57% in test [13]; -0.52% in [14]; 0.15% in [15]; 4.12% in [16]; 3.07% in test [17]; 5.93% in test [18]. Besides, the inhibition was 6.15% in test [19] and 4.06% in test [20].
For the molecule `COc1ccc(-c2coc3ncnc(N)c23)cc1`, the inhibition is 1.54% in test [1]; 3.61% in test [2]; 19.2% in test [3]; -0.37% in [4]; 5.22% in [5]; 3.83% in test [6]. Besides, the inhibition was 4.61% in test [7]; 2.73% in test [8]; 3.86% in test [9]; 0.71% in test [10]; 2.62% in test [11]; -1.54% in test [12]. Moreover, the inhibition was 0.23% in test [13]; -1.26% in [14]; 0.51% in test [15]; 4.38% in test [16]; 5.45% in test [17]; 4.53% in test [18]. Further, the inhibition is 6.4% in [19] and 5.16% in [20].
`CC(C)=Cc1cccc2c1/C(=N/Nc1ccc(S(N)(=O)=O)cc1)C(=O)N2`: the inhibition is 1.83% in test [1]; -1.42% in [2]; 2.34% in test [3]; 0.57% in test [4]; 5.61% in test [5]; 0.58% in test [6]. For the same molecule, the inhibition is 2.29% in [7]; 13.8% in [8]; 53.5% in test [9]; 7.42% in [10]; 44% in test [11]; 2.49% in test [12]. In addition, the inhibition in test [13] is 10.8%; in test [14] it was 1.38%; in [15] it was 6.2%; in [16], -0.73%; in test [17], 6.66%; in test [18], -0.23%. Moreover, the values for the inhibition in test [19] and in [20] were 0.78% and 0.6%, respectively.
With `Cc1nnc(-c2ccc(C)c(-c3ccc(C(=O)Nc4cccc(C#N)c4)cc3)c2)o1`, the inhibition in [1] is 1.62%; in [2], 0.92%; in test [3], 3.59%; in test [4], 0.45%; in [5], 1.21%; in [6], 1.13%. Besides, the inhibition in [7] is 1.2%; in [8], 2.41%; in test [9] it was 4.82%; in test [10], 2.45%; in [11], 3.29%; in [12], -1.32%. Moreover, the inhibition was -2.46% in test [13]; 0.46% in test [14]; 0.28% in [15]; 4% in [16]; 2.96% in test [17]; 0.61% in [18]. The figures for the inhibition in test [19] and in test [20] were 2.56% and 3.17%, respectively.
As to `CCn1c(-c2nonc2N)nc2cncc(C(=O)N3CCNCC3)c21`, the inhibition in [1] is 1.12%; in test [2] it was 3.49%; in test [3], 4.33%; in [4] it was 0.28%; in [5] it was -0.73%; in test [6], 4.35%. For the same molecule, the inhibition is 7.99% in test [7]; 2.98% in test [8]; 2.61% in test [9]; 1.93% in [10]; 1.94% in test [11]; -1.03% in [12]. Moreover, the inhibition in test [13] is 0.35%; in test [14] it was -0.43%; in [15] it was 0.6%; in test [16] it was 5.31%; in test [17], 8.83%; in test [18], 8.16%. Also, the inhibition in [19] turned out to be 7.48%; in test [20], 6.65%.
